Experimental data from PubChem BioAssay.
The source made the active and inactive calls.

Experiments:
[1] = tested on: Plasmodium falciparum Sir2 (PF13_0152, Sir2A); experiment: Plasmodium falciparum Sir2A binding compounds – biochemical, small-molecule microarray, 635 nm fluorescence, primary screen (AID 1098); conditions: fluorescence 635 nm, higher = more signal;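 note: score merges spot fluorescence intensity with its signal-to-noise ratio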
[2] = probe aDKK1 binding to arrayed compounds – biochemical, biotinylated probe, 635/667 nm fluorescence, primary screen (AID 1099); conditions: small-molecule microarray, higher = more signal;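 note: score merges 667nm spot fluorescence with signal to noise across triplicate slides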
[3] = probe aCHRDL2 binding to arrayed compounds – biochemical, biotinylated probe, 635/667 nm fluorescence, primary screen (AID 1100); conditions: small-molecule microarray, higher = more signal
[4] = change in splice reporter luminescence, either direction, cell-based, HEK293, spliceosome inhibition project, primary screen (AID 1101); conditions: HEK293 splicing luciferase reporter, 24 h, higher = more signal, called active from +8 up or from −8 down;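 note: HEK293 cells carrying a splicing-competent luciferase reporter gene; test concentration not given here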
[5] = biological target: Fibroblast growth factor 10 (Homo sapiens) (UniProt O15520); experiment: compounds binding fibroblast growth factor 10 – biochemical, small-molecule microarray, 635 nm fluorescence, primary screen (AID 1102); conditions: FGF10 binding, fluorescence 635 nm, higher = more signal
Fibroblast growth factor 10 (Homo sapiens), sequence (O15520 whole entry, looked up): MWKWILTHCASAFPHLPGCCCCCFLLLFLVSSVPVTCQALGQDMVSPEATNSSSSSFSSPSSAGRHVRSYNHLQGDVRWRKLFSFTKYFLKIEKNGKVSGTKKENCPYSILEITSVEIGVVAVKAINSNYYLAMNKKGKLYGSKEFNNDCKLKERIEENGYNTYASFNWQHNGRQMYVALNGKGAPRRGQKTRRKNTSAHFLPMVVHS

[6] = tested on: glycogen synthase kinase-3 (GSK3A per assay name; protocol says GSK3B); experiment: compounds binding glycogen synthase kinase-3 – biochemical, small-molecule microarray, 635 nm fluorescence, GSK3A, primary screen (AID 1103); conditions: fluorescence 635 nm, higher = more signal; note: the record names both GSK3A and GSK3B
[7] = biological target: Epidermal growth factor receptor (Homo sapiens) (UniProt P00533); experiment: compounds binding epidermal growth factor receptor – biochemical, small-molecule microarray, 635 nm fluorescence, primary screen (AID 1104); conditions: EGFR binding, higher = more signal;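 note: score merges 667 nm emission intensity with spot signal to noise over triplicate slides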
Epidermal growth factor receptor (Homo sapiens), sequence (P00533 whole entry, looked up): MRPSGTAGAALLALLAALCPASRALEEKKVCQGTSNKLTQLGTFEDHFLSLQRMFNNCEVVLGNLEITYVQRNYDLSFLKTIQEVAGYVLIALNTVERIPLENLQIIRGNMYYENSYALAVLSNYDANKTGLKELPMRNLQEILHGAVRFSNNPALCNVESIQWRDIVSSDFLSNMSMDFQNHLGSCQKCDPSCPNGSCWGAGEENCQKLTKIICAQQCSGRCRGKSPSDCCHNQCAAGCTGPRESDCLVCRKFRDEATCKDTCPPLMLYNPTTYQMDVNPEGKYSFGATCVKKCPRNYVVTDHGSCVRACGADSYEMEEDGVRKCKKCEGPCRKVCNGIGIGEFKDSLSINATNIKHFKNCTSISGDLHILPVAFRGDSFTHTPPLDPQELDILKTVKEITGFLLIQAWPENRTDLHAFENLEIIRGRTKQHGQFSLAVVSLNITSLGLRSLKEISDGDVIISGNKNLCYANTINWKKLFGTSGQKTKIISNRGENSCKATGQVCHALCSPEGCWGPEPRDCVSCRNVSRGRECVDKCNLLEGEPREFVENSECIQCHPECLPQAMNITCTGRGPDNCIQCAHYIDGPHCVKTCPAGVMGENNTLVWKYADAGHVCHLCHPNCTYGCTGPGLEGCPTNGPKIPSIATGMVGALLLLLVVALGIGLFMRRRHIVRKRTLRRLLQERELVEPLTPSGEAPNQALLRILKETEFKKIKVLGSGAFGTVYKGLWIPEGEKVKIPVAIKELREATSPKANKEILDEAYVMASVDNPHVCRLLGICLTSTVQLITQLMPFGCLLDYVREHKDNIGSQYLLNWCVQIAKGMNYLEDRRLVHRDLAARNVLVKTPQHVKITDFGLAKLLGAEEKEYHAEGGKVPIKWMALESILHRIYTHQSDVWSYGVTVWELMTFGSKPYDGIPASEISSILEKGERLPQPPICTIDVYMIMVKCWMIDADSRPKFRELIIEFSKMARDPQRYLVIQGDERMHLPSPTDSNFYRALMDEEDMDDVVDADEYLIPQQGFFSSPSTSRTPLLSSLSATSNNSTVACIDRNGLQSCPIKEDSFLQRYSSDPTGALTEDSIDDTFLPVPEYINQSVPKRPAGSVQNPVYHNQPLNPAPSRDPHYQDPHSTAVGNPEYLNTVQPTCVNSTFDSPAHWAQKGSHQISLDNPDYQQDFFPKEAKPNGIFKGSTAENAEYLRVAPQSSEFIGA

[8] = biological target: Follistatin-related protein 3 (Homo sapiens) (UniProt O95633); experiment: compounds binding follistatin-related protein 3 – biochemical, small-molecule microarray, 635 nm fluorescence, primary screen (AID 1105); conditions: FSTL3 binding, higher = more signal;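 note: score merges emission near 667 nm and signal to noise per printed spot across three slides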
Follistatin-related protein 3 (Homo sapiens), sequence (O95633 whole entry, looked up): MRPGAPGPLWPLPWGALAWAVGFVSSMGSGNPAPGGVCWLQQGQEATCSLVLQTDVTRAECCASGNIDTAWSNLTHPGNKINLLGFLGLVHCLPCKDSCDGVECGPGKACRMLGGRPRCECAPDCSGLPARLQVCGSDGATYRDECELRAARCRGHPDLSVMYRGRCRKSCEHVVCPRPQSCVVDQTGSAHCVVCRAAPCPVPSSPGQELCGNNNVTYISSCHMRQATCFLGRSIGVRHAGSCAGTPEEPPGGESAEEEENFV

[9] = biological target: Dickkopf-related protein 1 (Homo sapiens) (UniProt O94907); experiment: small molecules binding DKK1 protein – biochemical, small-molecule microarray, 635 nm fluorescence scan, primary screen (AID 1106); conditions: higher = more signal;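 note: score merges emission near 667 nm with signal to noise over three replicate slides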
Dickkopf-related protein 1 (Homo sapiens), sequence (O94907 whole entry, looked up): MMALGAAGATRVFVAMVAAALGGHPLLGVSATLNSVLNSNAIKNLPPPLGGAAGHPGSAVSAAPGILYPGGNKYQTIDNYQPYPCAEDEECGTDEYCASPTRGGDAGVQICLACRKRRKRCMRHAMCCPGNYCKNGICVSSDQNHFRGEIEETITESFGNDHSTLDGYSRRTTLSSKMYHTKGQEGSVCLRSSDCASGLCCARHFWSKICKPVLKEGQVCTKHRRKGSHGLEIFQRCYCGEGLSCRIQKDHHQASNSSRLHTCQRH

[10] = tested on: Inhibin beta A chain (activin A); experiment: small molecules binding activin A – biochemical, small-molecule microarray, 635 nm fluorescence scan, primary screen (AID 1107); conditions: INHBA, higher = more signal;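 note: mouse activin A protein probed at 4.33 µg/mL on printed slides; score merges bound-protein fluorescence near 667 nm with spot signal-to-noise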
[11] = tested on: Human papillomavirus type 1a protein E7 (residues 44-93); experiment: small molecules binding HPV E7 44-93 – biochemical, small-molecule microarray, residues 44-93, 635 nm fluorescence, primary screen (AID 1108); conditions: fluorescence 635 nm, higher = more signal;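 note: E7 fragment applied at 1 µg/mL in TBST for 1 h at 4 C; score combines spot fluorescence with its signal to noise ratio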
[12] = hepatitis C replication reporter changes, two-sided – Huh7 cells, luciferase reporter, HCV replication inhibitor project, primary screen (AID 1109); conditions: Huh7 HCV replicon luciferase reporter, 48 h; higher = more signal;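 note: huh7 hepatoma cells harbouring a luciferase neomycin HCV replicon reporter; luciferase luminescence as measure of HCV replicon replication; test concentration not given here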
[13] = biological target: Left-right determination factor 2 (Homo sapiens) (UniProt O00292); experiment: small molecules binding LEFTY2 protein – biochemical, small-molecule microarray, 635 nm fluorescence scan, primary screen (AID 1110); conditions: higher = more signal
Left-right determination factor 2 (Homo sapiens), sequence (O00292 whole entry, looked up): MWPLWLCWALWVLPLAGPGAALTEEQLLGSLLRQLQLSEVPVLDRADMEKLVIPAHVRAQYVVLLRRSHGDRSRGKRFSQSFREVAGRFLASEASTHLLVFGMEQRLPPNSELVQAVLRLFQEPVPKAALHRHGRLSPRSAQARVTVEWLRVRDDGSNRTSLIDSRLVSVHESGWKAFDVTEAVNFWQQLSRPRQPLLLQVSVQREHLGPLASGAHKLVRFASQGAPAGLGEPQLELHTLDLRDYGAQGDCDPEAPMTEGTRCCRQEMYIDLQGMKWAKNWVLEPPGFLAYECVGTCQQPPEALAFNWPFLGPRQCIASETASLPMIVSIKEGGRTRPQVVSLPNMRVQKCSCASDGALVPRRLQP

[14] = biological target: Calmodulin-1 (Homo sapiens) (UniProt P0DP23); experiment: small molecules binding calmodulin-1 with EGTA – biochemical, small-molecule microarray, Cy5-labelled CALM1, profiling panel (AID 1111); conditions: Cy5-CALM1 binding fluorescence, higher = more signal;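 note: labelled calmodulin applied in Tris saline Tween buffer holding calcium plus EGTA and DTT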
[15] = biological target: Calmodulin-1 (Homo sapiens) (UniProt P0DP23); experiment: small molecules binding Ca-loaded calmodulin-1 – biochemical, small-molecule microarray, Cy5-labelled CALM1, plus calcium, artefact control for SMM control-protein annotation, profiling panel (AID 1112); conditions: Cy5-CALM1 binding fluorescence, higher = more signal;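 note: score merges spot fluorescence with signal to noise from triplicate slides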
[16] = probe aWnt5a binding to arrayed compounds – biochemical, biotinylated probe, 635/667 nm fluorescence, primary screen (AID 1113); conditions: small-molecule microarray, higher = more signal;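 note: score merges 667 nm fluorescence intensity with signal-to-noise per printed feature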
[17] = probe aShh binding to arrayed compounds – biochemical, biotinylated probe, 635/667 nm fluorescence, primary screen (AID 1114); conditions: small-molecule microarray, higher = more signal;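 note: probe is biotin-labelled aShh protein from a stem cell growth factor screen; measures binding of labelled protein to compounds printed on the slide; score merges feature fluorescence at 667 nm with signal-to-noise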
[18] = probe aNog binding to arrayed compounds – biochemical, biotinylated probe, 635/667 nm fluorescence, primary screen (AID 1115); conditions: small-molecule microarray, higher = more signal;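 note: probe is biotinylated aNog protein used at 0.15 µg/mL for 1 h at 4 C; z-score combines 667 nm fluorescence of each spot with its signal to noise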
[19] = biological target: Torsin-1A-interacting protein 1 (Homo sapiens) (UniProt Q5JTV8); experiment: compound microarray binding of lysate hLAP1 – cell lysate, small-molecule microarray, COS7 lysate, 635/667 nm fluorescence, primary screen (AID 1116); conditions: 635 nm fluorescence, higher = more signal
Torsin-1A-interacting protein 1 (Homo sapiens), sequence (Q5JTV8 whole entry, looked up): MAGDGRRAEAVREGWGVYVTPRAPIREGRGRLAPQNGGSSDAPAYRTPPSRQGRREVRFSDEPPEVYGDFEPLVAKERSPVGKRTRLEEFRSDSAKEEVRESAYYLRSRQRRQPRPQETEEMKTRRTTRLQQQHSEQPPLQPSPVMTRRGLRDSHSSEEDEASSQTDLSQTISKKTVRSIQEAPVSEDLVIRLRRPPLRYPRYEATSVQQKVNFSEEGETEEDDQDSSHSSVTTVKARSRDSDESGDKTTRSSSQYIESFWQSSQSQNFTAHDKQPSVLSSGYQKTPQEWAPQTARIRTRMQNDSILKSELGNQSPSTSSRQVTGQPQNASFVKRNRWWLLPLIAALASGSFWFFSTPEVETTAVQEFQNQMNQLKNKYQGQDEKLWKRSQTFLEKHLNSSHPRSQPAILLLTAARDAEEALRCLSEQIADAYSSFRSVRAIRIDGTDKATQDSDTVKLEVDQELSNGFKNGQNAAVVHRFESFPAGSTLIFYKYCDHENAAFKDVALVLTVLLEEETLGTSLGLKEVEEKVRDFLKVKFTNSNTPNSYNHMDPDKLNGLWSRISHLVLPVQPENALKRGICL

[20] = biological target: Alpha-bungarotoxin (Bungarus multicinctus) (UniProt P60615); experiment: compounds binding labelled alpha-BTX control protein – biochemical, small-molecule microarray, Alexa647 label, 635/667 nm fluorescence, artefact control for SMM control protein annotation, profiling panel (AID 1117); conditions: alpha-BTX-A647 binding fluorescence, higher = more signal
Alpha-bungarotoxin (Bungarus multicinctus), sequence (P60615 whole entry, looked up): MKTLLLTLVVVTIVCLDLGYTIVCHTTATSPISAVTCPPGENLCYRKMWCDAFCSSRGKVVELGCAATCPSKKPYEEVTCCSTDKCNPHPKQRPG

Structure (SMILES)	composite z-score [1]	composite z-score [2]	composite z-score [3]	z-score [4]	composite z-score [5]	composite z-score [6]	composite z-score [7]	composite z-score [8]	composite z-score [9]	composite z-score [10]	composite z-score [11]	z-score [12]	composite z-score [13]	composite z-score [14]	composite z-score [15]	composite z-score [16]	composite z-score [17]	composite z-score [18]	composite z-score [19]	composite z-score [20]
CCOC(=O)NN=C1C[C@@H](O)[C@@H](O)[C@@H]2[C@@H]3C(=O)N(c4cccc(Oc5ccccc5)c4)C(=O)[C@@H]3CC[C@@H]12	0.933	-0.27	-0.187	0.0999 (inactive)	1.13	-0.652	0.164	-0.329	-0.313	-0.237	-0.269	-0.912	0.144	-0.0069	-0.434	-0.0165	-0.32	-0.444	-0.127	1.32
CC(C)CON=C1C[C@@H](O)[C@@H](O)[C@@H]2[C@@H]3C(=O)N(C4CCCCC4)C(=O)[C@@H]3CC[C@@H]12	1.17	-0.22	-0.198	0.353 (inactive)	-0.0852	-0.925	-0.305	-0.504	-0.607	-0.164	-0.991	-1.6	0.0528	-0.333	-0.558	-0.178	-0.279	-0.417	0.136	0.673
CC(C)=NOC[C@@H](C)[C@H](OCc1ccccc1)C(C)C	-0.229	-0.0423	0.631	-0.159 (inactive)	-0.822	-1.06	-0.602	-0.664	-0.355	0.927	-1.19	-0.801	-0.0001	-0.211	-0.285	-0.0758	-0.0709	-0.402	-0.368	0.213
CCOC(=O)[C@H](Cc1ccccc1)NC(=O)CCC1CC(OC(=O)NCCc2ccc(F)cc2)CC2(CCCC(COC(=O)NCCCN3CCCC3=O)O2)O1 (stereo not given in full)	0.844	-0.257	-0.802	-1.79 (inactive)	0.767	0.843	0.478	0.69	0.493	-0.103	1.35	-0.427	0.612	0.566	-0.043	-0.0222	0.149	0.0083	0.0166	0.261
CC(CCC(=O)OC[C@H]1O[C@H](C#Cc2ccccc2)C=C[C@@H]1Oc1ccc(C)cc1)=NO[C@H](C)c1cn([C@H](CO)Cc2ccccc2)nn1	0.708	-0.164	-0.532	0.448 (inactive)	0.17	0.197	0.217	1.12	0.655	0.282	0.53	-1.57	0.423	0.0827	-0.0351	-0.0924	-0.138	0.0169	-0.166	-0.0686
Cc1ccc(S(=O)(=O)NC(CCc2ccccc2)CC(=O)C(C)(C)C)cc1 (stereo not given)	0.491	-0.32	-0.459	-0.327 (inactive)	0.465	0.667	0.589	0.758	0.661	-0.114	0.52	-2.04	0.445	-0.0921	-0.418	-0.125	0.304	-0.0626	-0.0055	0.369
COC(=O)CC=C[C@@H](C)[C@@H](C=NO[C@H](C)c1cn([C@H](CO)Cc2ccccc2)nn1)OC	0.611	-0.233	-0.736	0.934 (inactive)	0.877	0.483	0.952	0.515	1.06	-0.34	0.319	-1.3	1.1	-1.03	-1.24	-0.0179	-0.138	-0.191	0.427	0.608
CCOC(=O)NN=C1C[C@@H](O)[C@@H](O)[C@@H]2[C@@H]3C(=O)N(C(C)(C)C)C(=O)[C@@H]3CC[C@H]12	0.217	0.0171	-0.398	-0.626 (inactive)	0.338	0.666	0.705	0.635	0.739	0.103	0.217	-0.0742	0.481	-0.0749	-0.913	0.0068	0.108	-0.171	0.0059	-0.0211
COC(=O)CC=C[C@@H](C)[C@@H](C=NO[C@@H](C)c1cc(-c2c(C)cc(C)cc2C)no1)NS(=O)(=O)c1ccc(C)cc1	-0.775	0.437	0.969	-1.4 (inactive)	-1.93	-1.46	-1.16	-1.83	-2.26	0.178	-0.707	-1.6	-1.36	-0.3	0.573	-0.202	-0.138	0.0011	-0.436	-0.744
CCOC(=O)NN=C1C[C@@H](O)[C@@H](O)[C@@H]2[C@@H]3C(=O)N(Cc4ccc5c(c4)OCO5)C(=O)[C@@H]3CC[C@H]12	0.263	-0.238	-0.233	0.346 (inactive)	0.0798	-0.566	-0.0894	-0.199	-0.108	0.0787	0.581	0.603	-0.0985	-0.569	-0.0188	-0.129	-0.206	-0.177	1.05	0.543
CC(CCN1CCCCc2nc(C)c(C)cc21)=NOC[C@@H](C)[C@H](OCc1ccccc1)C(C)C	-0.399	-0.624	-0.579	-1.22 (inactive)	-1.78	-1.03	-1.77	-2.25	-0.991	0.736	-0.824	-0.876	-1.47	-1.74	-1.8	-0.335	-0.428	-0.803	-1.07	-2.21
